The list is not random: actives were taken first. Their share in the collection is about 10%.
hNpr1 antagonist = blocks ANP-stimulated signaling of human Npr1 receptor. P16066. HEK293 hNpr1 GloSensor cGMP, ANP-stimulated luminescence. Potency, µM (titrated, usually from 46.3 µM), for the others: top-dose activity change, negative = inhibition, hits mostly inhibitors. 1.6% of 76,000 active. AID 1347048; calls by dose curve; further: nearly all actives have a fitted effect of over 60% in size
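Compound pre-incubated 30 min at room temperature on GloSensor-loaded HEK293 cells stably carrying hNpr1 and the pGS-40F cGMP biosensor. Stimulation uses hNppA at 0.1 nM final; luminescence is taken at baseline and 20 min post-agonist.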
NIH3T3 tox = cytotoxic compounds in NIH 3T3 cells; NIH 3T3 viability, CellTiter-Glo ATP luminescence, 48-72 h; Potency, µM (doses to about 96.7 µM), for inactives: at the top dose activity change, negative = cytotoxicity, hits mostly inhibitors; 4.3% of 94,000 active; further: nearly all actives have a fitted effect of over 55% in size
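Cytotoxicity was measured by CellTiter-Glo ATP luminescence after 48 or 72 h compound exposure at 37 °C. Mouse NIH 3T3 fibroblasts were seeded at 400 cells/well and dosed by 23 nL pin transfer.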
Luciferase inh = Photinus pyralis luciferase inhibition; 2.5% of 76,000 active; Potency, µM (top dose mostly 115 µM), most hits filed as inhibitors; purified P. pyralis luciferase, luminescence, biochemical; further: nearly all actives have a fitted effect of over 65% in size
Target sequence (P08659 whole entry, looked up): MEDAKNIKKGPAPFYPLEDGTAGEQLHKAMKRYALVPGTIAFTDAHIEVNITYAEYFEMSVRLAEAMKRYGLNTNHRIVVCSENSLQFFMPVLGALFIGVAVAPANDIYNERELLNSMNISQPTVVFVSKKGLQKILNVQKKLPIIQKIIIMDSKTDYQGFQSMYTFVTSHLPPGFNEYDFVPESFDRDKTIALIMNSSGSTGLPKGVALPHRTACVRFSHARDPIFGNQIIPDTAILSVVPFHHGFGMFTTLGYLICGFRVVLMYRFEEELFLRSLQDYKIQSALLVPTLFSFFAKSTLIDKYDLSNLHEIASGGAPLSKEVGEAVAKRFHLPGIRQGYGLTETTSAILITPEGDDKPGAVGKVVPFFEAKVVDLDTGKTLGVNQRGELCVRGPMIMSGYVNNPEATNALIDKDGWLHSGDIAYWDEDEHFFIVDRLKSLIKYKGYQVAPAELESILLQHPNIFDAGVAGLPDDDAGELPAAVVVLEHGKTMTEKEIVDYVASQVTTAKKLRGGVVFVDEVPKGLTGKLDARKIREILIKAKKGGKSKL
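Luminescence read by CCD imaging after purified firefly luciferase (10nM final) was added to substrate buffer holding 10uM D-luciferin and 10uM ATP, pH 7.5, pre-dosed with compound.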
HEK cytotox = kills HEK 293 cells. HEK 293 viability, ATP luminescence (CellTiter-Glo), 48-72 h. Potency, µM (highest dose often 115 µM), inactives show top-dose activity change, negative = cytotoxicity, hits mostly inhibitors. 6.6% of 94,000 active; further: nearly all actives have a fitted effect of over 60% in size
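Cytotoxicity was scored by loss of ATP-coupled luminescence (CellTiter-Glo) in HEK 293 cells. Compound treatment ran 48 or 72 hr at 37 degree Celsius, 5% CO2, 95% humidity.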
GPT2 inh = blocks human glutamate pyruvate transaminase 2 | Q8TD30 | Recombinant GPT2, coupled pyruvate oxidase/HRP Amplex Red fluorescence | Potency, µM (top dose mostly 57.7 µM), without a hit: at the highest dose activity change, negative = inhibition, actives largely listed as inhibitors | 0.25% of 100,000 active | AID 1671188; further: nearly all actives have a fitted effect of over 60% in size
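Recombinant GPT2 (10ng/uL) with 250uM a-KG and 2mM L-alanine, 30 min at room temperature, in HEPES pH 7.5 buffer. Pyruvate detected by pyruvate oxidase/HRP/Amplex Red fluorescence after 30 min in the dark; AOA (50uM) as positive control.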
Numbers without * were called inactive; i = inactive; u = inconclusive; x = no result given; [ ] = dose if it differs, or a comment. Unless noted, the call rests on the fitted dose curve; in most records, active means well fitted curve in the direction sought with a large enough effect; inconclusive means small, poorly fitted or top-dose-only effect, or another doubt; inactive means no such curve, though single readings can be large; an effect the other way counts as inactive or inconclusive. On the % scale 0 is the no-effect control and ±100 the full control effect; potency means the concentration at half of the fitted maximal effect.

SMILES	hNpr1 antagonist	NIH3T3 tox	Luciferase inh	HEK cytotox	GPT2 inh
Oc1cc(O)cc(C=Cc2ccc(O)c(O)c2)c1	x	x	x	x	4.32µM*
Cc1cc(F)cc(CN2CCc3nc(C(=O)Nc4ccccc4)oc3CC2)c1	12.6µM*	25.1µM*	22.4µM*	u	i
COc1ccc(-c2cc(N3CCCN(C(=O)c4ccccc4)CC3)n[nH]2)cc1	3.1%	-11.0%	i	u	-1.5%
O=C(Cc1c[nH]c2ncc(-c3cn[nH]c3)cc12)NCc1cccnc1	-4.0%[70.6 µM]	u	i	-13.5%[172 µM]	2.3%[88.5 µM]
NCc1cccc(-c2cc(C(F)(F)F)ccc2Cl)c1	x	u	x	70.8µM*	3.3%
COc1ccccc1-c1ccc(CN2CCCCC2C(=O)NC2CC2)cc1 (stereo not given)	x	u	x	39.8µM*	x
O=C(O)C1=NOC2CN(Cc3ccc(C(F)(F)F)cc3)CC12 (stereo not given)	x	i	x	i	2.3%
Cc1cnc(C2CCC2)n1CC1CCN(C(=O)c2cccc(C#N)c2)C1 (stereo not given)	x	-20.9%	x	-8.4%	3.4%
O=C(c1cc(-c2ccc(Cl)cc2Cl)c2nncn2n1)N1CCCCC1	x	u	x	u	i
CN1CCC(OC2CCN(S(=O)(=O)c3ccccc3C(F)(F)F)CC2)CC1	-3.9%	-30.8%	i	-10.5%	-11.1%
Clc1ccccc1CNC[C@H]1Cn2cc(-c3ccccc3)nc2CO1	-17.4%[70.6 µM]	u	56.2µM*	100µM*	-6.6%[88.5 µM]
O=C(NCCN1CCOCC1)c1cc(-c2cc(Cl)cc(Cl)c2)c2nncn2n1	x	-19.0%	x	1.9%	i
O=C(NCCN[S+](=O)([O-])c1cccc(C(F)(F)F)c1)c1cccc(-c2ccsc2)c1	x	39.8µM*	x	u	-1.9%
CC(=O)c1cccc(NC(=O)Cn2c(-c3ccc(F)cc3)nc(C)c(CCO)c2=O)c1	-6.1%	u	i	u	u
COc1ccc(CN2C[C@@H](F)[C@@H](OCc3nc4ccccc4o3)C2)cn1	-0.4%[70.6 µM]	u	i	u	2.5%[88.5 µM]
c1ccc(Nc2cc3c(cn2)CN(Cc2ccc4[nH]ccc4c2)CCN3)cc1	-28.0%[70.6 µM]	28.2µM*	u	39.8µM*	-25.9%[88.5 µM]
COc1cccc(Nc2ncc3c(n2)C(C)(C(=O)NCc2cccnc2)CC3)c1 (stereo not given)	-1.7%[70.6 µM]	u	i	79.4µM*	-10.4%[88.5 µM]
CCCCCC(=O)N[C@H]1C[C@@H](Cc2cc(COC(=O)CCCCC)on2)C1(C)C	-1.7%[70.6 µM]	-22.8%[174 µM]	i	u	1.4%[88.5 µM]
COCCCNC(=O)c1cnc2c(c1)N(C(=O)Cc1ccc(C(C)C)cc1)CCC2	-1.8%[70.6 µM]	-23.5%[138 µM]	i	70.8µM*	-14.0%[88.5 µM]
OC1CCC(NCc2ccc(-c3cnc4c(OCc5ccccc5)nccn34)cc2)CC1 (stereo not given)	3.6%[70.6 µM]	22.4µM*	i	50.1µM*	-2.0%[88.5 µM]
O=C(C[C@@H]1CCNC[C@@H]1Cc1cc(CSc2ccccc2)on1)NC1CCCCC1	-4.1%[70.6 µM]	100µM*	i	89.1µM*	i
CCC#CCN1CCc2ccccc2N(CC(O)COCc2ccco2)CCC1=O (stereo not given)	x	u	x	u	4.5%[27.3 µM]
Cc1ccc(C)c(-c2cc3c(=O)n(CCNC(=O)Cc4cccs4)ccn3n2)c1	-11.8%	u	i	u	i
Cc1ccccc1CN1Cc2nc(-c3ccc4c(c3)OCO4)ccc2OCC1=O	-20.9%[70.6 µM]	u	i	35.5µM*	-2.7%[88.5 µM]
CC1(c2ccccc2)N(Cc2ccccc2F)C(=O)OC12CCN(C(=O)c1cnccn1)CC2 (stereo not given)	-1.8%	u	i	-3.4%	-11.9%
O=C(CCC(=O)n1ncc2c(Cl)cccc21)N1CCC(Cc2nc(C3CCOCC3)no2)CC1	12.6µM*	-15.1%	i	u	i
CCOCCOC1CCN(C(=O)c2nn(C)c3ccccc23)CC1	1.3%	4.8%	i	0.9%	1.4%
O=C(c1ccc(Cl)nc1)N1CCCC(c2nn(-c3ccccn3)c(=O)[nH]2)C1 (stereo not given)	x	i	x	i	-2.4%
